This is an account of results in PubChem BioAssay.

The source made the active and inactive calls. Unless noted, no rule for the calls is given here.

A short description of test [1]: compounds binding Alexa647 anti-His antibody – biochemical, small-molecule microarray, 635 nm fluorescence, artefact control for SMM control protein annotation, primary screen (AID 1128).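 Also: score merges feature fluorescence with signal-to-noise for each printed compound spot.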 To be noted: higher = more signal.
For test [2], the system named is Human papillomavirus type 1a E7 protein (residues 1-88). As to the kind of experiment: HPV1a E7 small-molecule binders, primary screen, biochemical, small-molecule microarray, residues 1-88, 635 nm (AID 1129). Particulars: small-molecule microarray binding, fluorescence 635 nm; higher = more signal.
Test [3] deals with Focal adhesion kinase 1 (Homo sapiens) (UniProt Q05397). The test is described as follows: PTK2 protein binding on printed compound slides – biochemical, small-molecule microarray, 635/667 nm fluorescence, BSA, DTT, primary screen (AID 1130).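 Also: composite of spot emission at 667 nm and signal to noise over triplicate slides.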 Particulars: 635 nm fluorescence, higher = more signal.
Test [4] concerns Fibrinogen (Alexa647-labelled). As to the kind of experiment: Alexa647-fibrinogen binding to printed small molecules – biochemical, small-molecule microarray, 635/667 nm fluorescence, artefact control for SMM control-protein annotation, profiling panel (AID 1131).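 Also: z-score merges 667 nm fluorescence with per-spot signal-to-noise over triplicate slides.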 Particulars: fibrinogen-A647 binding fluorescence, higher = more signal.
For test [5], the target named is Follistatin (Homo sapiens) (UniProt P19883). The test is described as follows: FST protein binding to printed compounds – biochemical, small-molecule microarray, 635/667 nm fluorescence, primary screen (AID 1132). To be noted: 635 nm fluorescence, higher = more signal.
Test [6] has as its target Fibroblast growth factor 2 (Homo sapiens) (UniProt P09038). As to the kind of experiment: basic fibroblast growth factor binding to printed compounds – biochemical, small-molecule microarray, 635/667 nm fluorescence, primary screen (AID 1133). To be noted: FGF2, fluorescence 635/667, higher = more signal.
Test [7] in a line: JC-1 mitochondrial potential readout, lung cancer cells – cell-based, A549, JC-1 fluorescence, basal, 24 h, 100 nL, profiling panel (AID 1138).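 Also: A549 lung adenocarcinoma cells under basal conditions with no added stimulus; test concentration not given here.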 To be noted: higher = more signal.
Another test deals with Lefty1. As to the kind of experiment: Lefty1 protein binding to printed compounds – biochemical, small-molecule microarray, 635/667 nm fluorescence, primary screen (AID 1139). To be noted: fluorescence 635/667, higher = more signal.
Test [8] deals with wheat germ agglutinin (Triticum aestivum), Alexa647-labelled. The test is described as follows: Alexa647-WGA lectin binding to printed small molecules – biochemical, small-molecule microarray, 635/667 nm fluorescence, artefact control for SMM control-protein annotation, profiling panel (AID 1140).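 Also: score merges 667 nm feature emission with signal to noise over triplicate slides.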 To be noted: WGA-A647 binding, 635 nm fluorescence, higher = more signal.
Test [9] addresses Luciferin 4-monooxygenase (Photinus pyralis) (UniProt P08659). The test is described as follows: inhibition of purified Photinus pyralis luciferase – biochemical, luminescence, purified enzyme, 2006 set, primary screen (AID 1141).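 Also: cell-free assay with purified firefly luciferase at 100 ng per well in PBS; test concentration not given here.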 To be noted: purified firefly luciferase, SteadyGlo luminescence, 30 min; higher = more signal, called active from +8 up or from −8 down.
The test system of test [10] is Wnt5a (protein binding on small-molecule microarray). The test is described as follows: small molecules binding Wnt5a protein – biophysical, small-molecule microarray, 635/667 nm fluorescence, primary screen (AID 1142).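 Also: fluorescence read at 667 nm with signal to noise per printed feature.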 To be noted: 635 nm fluorescence, higher = more signal.
The nature of test [11]: ATP-based viability of Huh7 replicon cells – cell-based, CellTiter-Glo luminescence, basal, 48 h, cytotoxicity control for HCV replication inhibitor project, primary screen (AID 1143).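 Also: Huh7 hepatoma cells carrying a hepatitis C replication reporter with no stimulus; test concentration not given here.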 To be noted: higher = more signal, called active from +8 up or from −8 down. Background: In antiviral work, replicon cells carry a viral genome segment that copies itself.
Test [12] is described as follows: Pseudomonas biofilm growth suppression – PAO1 strain, BacTiter-Glo luminescence, LB-PBS, primary screen (AID 1144). To be noted: P. aeruginosa PAO1 biofilm, 12 h, higher = more signal.
The nature of test [13]: basal CRE-LacZ reporter activity in PC12 – cell-based, unstimulated, primary screen (AID 1145). To be noted: no forskolin, luminescence, 4.5 h, higher = more signal, called active from +8 up or from −8 down.
Test [14] in a line: forskolin-driven CRE-LacZ activity in PC12 – cell-based, CRE-LacZ reporter, forskolin-stimulated, primary screen (AID 1146).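 Also: PC12 cells with 6xCRE LacZ reporter stimulated by forskolin 10 µM; beta-galactosidase reporter signal reflecting CREB driven transcription.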 Particulars: luminescence, 4.5 h, higher = more signal, called active from +8 up or from −8 down.
In test [15] the target is Streptavidin (Streptomyces avidinii) (UniProt P22629). As to the kind of experiment: compounds binding control protein streptavidin – biophysical, small-molecule microarray, 635/667 nm fluorescence, artefact control for SMM compound annotation, primary screen (AID 1147).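 Also: signal reflects streptavidin binding to arrayed compounds as a control protein.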 Particulars: higher = more signal.
Test [16] is described as follows: probe aInhba binding on compound microarray – biochemical, small-molecule microarray, 635/667 nm fluorescence, primary screen (AID 1148).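 Also: score merges 667nm spot fluorescence with signal-to-noise for antibody binding to printed compounds.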 Particulars: higher = more signal.
Test [17] has as its target Torsin-1A (Homo sapiens) (UniProt O14656). As to the kind of experiment: TOR1A wild-type binding on microarray – cell lysate, small-molecule microarray, lysate, 635/667 nm, primary screen (AID 1149). To be noted: COS7 hTOR1A-WT lysate, 635 nm fluorescence, higher = more signal.
For test [18] the target is unchanged. The test is described as follows: torsin A mutant lysate binding on microarrays – cell lysate, small-molecule microarray, COS7 lysate, 635/667 nm fluorescence, primary screen (AID 1150).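 Also: score pools 667 nm emission and signal to noise measuring lysate protein binding.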 To be noted: COS7 hTOR1A mutant lysate, 635 nm fluorescence, higher = more signal.
Test [19] concerns Sonic hedgehog protein (Shh). The test is described as follows: Sonic hedgehog microarray binding compounds – biochemical, small-molecule microarray, 635/667 nm fluorescence, primary screen (AID 1151).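 Also: Shh protein binding to compounds spotted on small-molecule microarray slides; score combines spot fluorescence intensity with signal-to-noise across triplicate slides.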 To be noted: 635 nm fluorescence, higher = more signal.

Chain of Fibroblast growth factor 2 (Homo sapiens) (P09038 whole entry, looked up): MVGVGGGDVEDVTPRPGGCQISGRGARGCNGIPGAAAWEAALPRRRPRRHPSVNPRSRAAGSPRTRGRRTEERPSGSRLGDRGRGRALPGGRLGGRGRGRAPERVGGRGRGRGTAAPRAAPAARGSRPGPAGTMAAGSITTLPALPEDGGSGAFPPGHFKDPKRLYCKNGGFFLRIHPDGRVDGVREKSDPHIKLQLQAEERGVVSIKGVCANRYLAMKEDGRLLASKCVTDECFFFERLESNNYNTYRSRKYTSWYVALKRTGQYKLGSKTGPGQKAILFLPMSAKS
Chain of Focal adhesion kinase 1 (Homo sapiens) (Q05397 whole entry, looked up): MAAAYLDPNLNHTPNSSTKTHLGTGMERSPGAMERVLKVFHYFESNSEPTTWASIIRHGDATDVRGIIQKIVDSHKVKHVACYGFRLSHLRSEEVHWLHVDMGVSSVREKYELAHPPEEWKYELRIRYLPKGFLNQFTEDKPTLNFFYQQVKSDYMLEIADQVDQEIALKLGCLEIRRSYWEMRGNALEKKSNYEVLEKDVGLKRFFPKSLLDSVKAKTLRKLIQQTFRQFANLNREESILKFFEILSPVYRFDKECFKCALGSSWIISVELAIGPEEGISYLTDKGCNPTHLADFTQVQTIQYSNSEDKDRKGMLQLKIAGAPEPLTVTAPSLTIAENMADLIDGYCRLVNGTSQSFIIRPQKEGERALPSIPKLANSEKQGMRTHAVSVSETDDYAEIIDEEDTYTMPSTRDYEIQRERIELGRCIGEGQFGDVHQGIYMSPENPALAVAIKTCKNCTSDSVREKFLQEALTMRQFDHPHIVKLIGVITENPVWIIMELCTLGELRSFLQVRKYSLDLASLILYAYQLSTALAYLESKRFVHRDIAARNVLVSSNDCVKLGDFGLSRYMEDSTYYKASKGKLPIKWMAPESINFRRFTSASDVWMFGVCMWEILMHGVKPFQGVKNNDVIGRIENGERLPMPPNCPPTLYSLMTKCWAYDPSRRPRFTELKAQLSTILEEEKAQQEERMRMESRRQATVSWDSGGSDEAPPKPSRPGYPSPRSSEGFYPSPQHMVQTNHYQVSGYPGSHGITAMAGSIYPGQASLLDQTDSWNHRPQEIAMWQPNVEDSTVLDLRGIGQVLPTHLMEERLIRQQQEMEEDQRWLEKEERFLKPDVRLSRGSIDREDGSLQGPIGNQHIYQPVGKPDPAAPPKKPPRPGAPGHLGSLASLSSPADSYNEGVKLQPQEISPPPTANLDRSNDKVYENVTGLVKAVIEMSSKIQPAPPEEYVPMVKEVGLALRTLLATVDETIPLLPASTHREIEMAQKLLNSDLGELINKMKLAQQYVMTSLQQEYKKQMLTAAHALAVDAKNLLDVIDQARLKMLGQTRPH
Chain of Torsin-1A (Homo sapiens) (O14656 whole entry, looked up): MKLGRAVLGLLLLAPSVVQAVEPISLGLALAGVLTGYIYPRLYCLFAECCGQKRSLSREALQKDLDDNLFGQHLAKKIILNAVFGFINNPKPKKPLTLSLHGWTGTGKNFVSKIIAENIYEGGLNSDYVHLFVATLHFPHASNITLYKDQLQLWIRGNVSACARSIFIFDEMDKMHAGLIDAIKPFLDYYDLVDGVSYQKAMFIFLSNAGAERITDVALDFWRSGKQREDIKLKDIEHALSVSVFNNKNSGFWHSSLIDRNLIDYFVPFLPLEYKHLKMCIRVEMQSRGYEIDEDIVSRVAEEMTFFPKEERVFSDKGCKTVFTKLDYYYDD
Chain of Streptavidin (Streptomyces avidinii) (P22629 whole entry, looked up): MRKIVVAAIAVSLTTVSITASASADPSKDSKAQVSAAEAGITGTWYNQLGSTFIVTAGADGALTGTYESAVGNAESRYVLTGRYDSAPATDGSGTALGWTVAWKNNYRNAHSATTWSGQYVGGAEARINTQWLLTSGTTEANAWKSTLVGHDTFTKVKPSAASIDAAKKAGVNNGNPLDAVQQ
Chain of Luciferin 4-monooxygenase (Photinus pyralis) (P08659 whole entry, looked up): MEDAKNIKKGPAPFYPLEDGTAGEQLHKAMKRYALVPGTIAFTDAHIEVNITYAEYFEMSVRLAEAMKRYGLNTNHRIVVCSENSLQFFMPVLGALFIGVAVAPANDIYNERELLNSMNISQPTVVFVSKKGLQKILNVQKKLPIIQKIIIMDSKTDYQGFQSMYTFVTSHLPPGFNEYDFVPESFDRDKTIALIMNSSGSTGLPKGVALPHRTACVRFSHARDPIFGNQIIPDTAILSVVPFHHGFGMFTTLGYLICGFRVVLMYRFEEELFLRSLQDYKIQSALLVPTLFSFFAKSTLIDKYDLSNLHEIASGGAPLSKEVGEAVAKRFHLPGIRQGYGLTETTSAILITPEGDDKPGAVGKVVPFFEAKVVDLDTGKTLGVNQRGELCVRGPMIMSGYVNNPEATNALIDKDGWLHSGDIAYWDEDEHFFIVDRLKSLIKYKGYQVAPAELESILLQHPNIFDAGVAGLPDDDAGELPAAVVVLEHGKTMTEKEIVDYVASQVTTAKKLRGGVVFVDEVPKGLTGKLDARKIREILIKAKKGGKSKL
Chain of Follistatin (Homo sapiens) (P19883 whole entry, looked up): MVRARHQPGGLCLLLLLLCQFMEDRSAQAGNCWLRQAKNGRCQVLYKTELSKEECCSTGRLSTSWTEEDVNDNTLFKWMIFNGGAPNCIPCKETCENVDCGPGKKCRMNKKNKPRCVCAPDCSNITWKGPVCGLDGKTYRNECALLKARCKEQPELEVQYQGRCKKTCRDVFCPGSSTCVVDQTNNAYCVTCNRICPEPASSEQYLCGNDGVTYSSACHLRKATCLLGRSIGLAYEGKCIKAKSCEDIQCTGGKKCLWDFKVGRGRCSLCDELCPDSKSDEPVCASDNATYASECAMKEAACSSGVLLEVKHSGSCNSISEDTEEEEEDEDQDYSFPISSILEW

With `COCCOC(=O)N1C(=O)[C@@]2(c3cc(C#CCCO)ccc31)[C@H](C(=O)N1CCc3cc(OC)c(OC)cc3C1)[C@H]1C(=O)O[C@H](c3ccccc3)[C@H](c3ccccc3)N1[C@@H]2c1ccccc1OCCO`, the composite z-score came out at 0.362 in test [1]; 1.19 in [2]; 0.496 in test [3]; 0.87 in test [4]; 1.41 in test [5]; 1.3 in [6]. The composite z-score in the test with Lefty1 is 1.3; in [8], 0.603; in test [10], 0.75; in test [15], 0.587; in test [16], 0.425; with Torsin-1A (Homo sapiens) [17], 0.258. Besides, the composite z-score with Torsin-1A (Homo sapiens) [18] was 0.904; in test [19] it was 1.69. Further, the z-score is -0.976 in [7]; 0.151 (inactive) in test [9]; -1.84 (inactive) in [11]; -0.652 (inactive) in [12]; -0.89 (inactive) in test [13]; -0.251 (inactive) in test [14].

Regarding `COC(=O)[C@]1(CO)N=C(c2ccc(OCCCO)cc2)O[C@@H]1c1ccccc1CN=[N+]=[N-]`, the composite z-score in test [1] is 0.477; in test [2] it was 0.286; in test [3], 0.1; in test [4], -0.353; in test [5] it was 0.996; in test [6], 0.435. The composite z-score is 0.341 in the test with Lefty1; -0.342 in test [8]; -0.0408 in [10]; -0.447 in test [15]; -0.154 in test [16]; -0.208 in the test with Torsin-1A (Homo sapiens) [17]. Besides, the values for the composite z-score (with Torsin-1A (Homo sapiens) [18]; in [19]) were 0.518 and 0.583, respectively. Moreover, the z-score was -0.232 in [7]; -0.676 (inactive) in test [9]; -0.394 (inactive) in test [11]; 1.34 (inactive) in [12]; 0.643 (inactive) in test [13]; 0.224 (inactive) in test [14].

Regarding `O=C1c2ccccc2[C@](Cc2ccccc2I)(C(=O)O)[C@H](c2ccc(CO)cc2)N1Cc1ccccc1`, the composite z-score is 0.729 in test [1]; 0.0602 in [2]; 2.7 in test [3]; 0.303 in test [4]; -0.584 in test [5]; -0.42 in test [6]. The composite z-score is -0.827 with Lefty1; 0.471 in test [8]; 0.303 in test [10]; 0.201 in test [15]; 0.0627 in test [16]; 0.363 with Torsin-1A (Homo sapiens) [17]. The composite z-score was 0.0706 in the test with Torsin-1A (Homo sapiens) [18] and -0.282 in [19]. The z-score was 0.068 in test [7]; -0.443 (inactive) in test [9]; -2.39 (inactive) in test [11]; -0.718 (inactive) in [12]; 0.0548 (inactive) in test [13]; 0.131 (inactive) in test [14].

As for `C[C@H]1NC(=O)C([C@@H](C)OCc2ccccc2)NC(=O)[C@@]23C(=O)N[C@@H](Cc4ccccc4)C2[C@H](C)[C@@]2(C)O[C@H]2C3/C=C/C/C=C\CNC1=O` (stereo not given in full), the composite z-score in test [1] is 0.296; in test [2], -0.728; in test [3] it was -0.235; in test [4], -0.394; in [5] it was 0.425; in [6] it was 0.545. For the same molecule, the composite z-score in the test on Lefty1 is 0.459; in test [8], -0.682; in test [10] it was 0.0077; in [15], -0.556; in test [16], -0.179; with Torsin-1A (Homo sapiens) [17], 0.378. Further, the composite z-score in the test with Torsin-1A (Homo sapiens) [18] was 0.352; in test [19], 0.551. The z-score was 0.919 in test [7]; -1.02 (inactive) in test [9]; -1.16 (inactive) in test [11]; 1.3 (inactive) in test [12]; 4.12 (inactive) in test [13]; -0.836 (inactive) in test [14].

Regarding `C=C(/C(=C/C[C@H](OC(=O)c1ccncc1)c1ccccc1OCCO)c1cc(C(=O)OC)ccc1OC)C(C)C`, the composite z-score was 0.32 in [1]; 1.08 in [2]; -0.145 in test [3]; 0.314 in test [4]; 1.07 in [5]; 1.39 in test [6]. Also, the composite z-score in the test on Lefty1 was 0.67; in test [8] it was 0.351; in test [10], 0.913; in [15], -0.0945; in [16], -0.0375; in the test with Torsin-1A (Homo sapiens) [17] it was 0.712. The composite z-score amounted to 0.441 with Torsin-1A (Homo sapiens) [18] and 1.74 in [19]. The z-score in [7] is -0.032; in test [9] it was -0.538 (inactive); in [11], -1.5 (inactive); in test [12] it was -0.439 (inactive); in test [13], 6.99 (inactive); in test [14] it was 0.644 (inactive).
